PrPC surface inh: cell surface PrPC inhibition, primary TR-FRET screen; AID 720596; inhibition, % at 13.8 µM; 0.43% of 370,000 active; P04156; TR-FRET read-out; in the data active = inhibition above about 24%
ugtP null kill: growth inhibition of S. aureus ugtP deletion strain; S. aureus RN4220 ugtP deletion, OD600 growth, 16 h; growth inhibition, % (concentration not given with the values); 0.54% of 330,000 active; in the data active = growth inhibition above about 68%
PfHsp40 yeast: compounds rescuing yeast from Plasmodium falciparum HSP40 toxicity; S. cerevisiae expressing PfHsp40, growth rescue, ATP luminescence; growth rescue, % at 12.5 µM; 0.68% of 340,000 active; AID 504582; in the data active = growth rescue above about 28%, passing the limit was not always enough;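 also: yeast W303a lacking pdr1 and pdr3 grown in galactose medium; growth measured after three days at 30 °C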
RN4220 kill: S. aureus RN4220 growth inhibition | inhibition, % (test concentration not listed) | 0.33% of 330,000 active | OD600, 16 h; in the data active = inhibition above about 85%
VHR inh abs: DUSP3 (human) phosphatase inhibition; P51452; recombinant VHR phosphatase, pNPP absorbance; inhibition, % at 13.3 µM; 0.52% of 290,000 active; in the data active = inhibition above about 50%
Target sequence (P51452 whole entry, looked up): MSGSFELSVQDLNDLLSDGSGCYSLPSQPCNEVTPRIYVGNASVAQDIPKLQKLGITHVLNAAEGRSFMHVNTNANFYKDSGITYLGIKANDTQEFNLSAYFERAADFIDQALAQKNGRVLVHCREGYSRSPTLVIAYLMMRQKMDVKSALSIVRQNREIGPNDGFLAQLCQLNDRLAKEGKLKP
Of the large screens only hits and unclear results are named; the others gave an inactive call; ! = a repeat was not active. In the library only some 1.8% were active in any assay of this set; here they are far more common.

C=CCOc1ccccc1C=NNC(=O)Cc1ccc(C)cc1	none (no result: PrPC surface inh, PfHsp40 yeast, VHR inh abs)
Cc1cc(=O)[nH]c(NN=Cc2ccc(-c3ccc(F)cc3)o2)n1	none (no result: PrPC surface inh, PfHsp40 yeast, VHR inh abs)
O=C(Nc1ccc(F)cc1)NC1(C(=O)NCc2ccc3c(c2)OCO3)CCCCC1	ugtP null kill 99.9
O=C(NCCCN1CCOCC1)c1ccc2c(c1)N(Cc1ccccc1)C(=O)c1ccccc1S2=O (centres undefined)	VHR inh abs 59.8
C/C(=N\NC(=O)COc1ccc([N+](=O)[O-])cc1)c1ccco1	none (no result: ugtP null kill, RN4220 kill, VHR inh abs)
Cc1ccc(-c2c(C)sc3nc[nH]c(=O)c23)cc1C	VHR inh abs 53
CC1NC(=O)C(CCCN=C(N)N)NC(=O)c2cc([N+](=O)[O-])cc(I)c2NCCCC(C(N)=O)NC1=O (centres undefined)	none (no result: PrPC surface inh, PfHsp40 yeast, VHR inh abs)
Cc1[nH]c2ccc(C(=O)NC3CCCC3)cc2c1C	PfHsp40 yeast 29 (no result: VHR inh abs)
CC1CCC(CN2C(Nc3ccccc3)=NCC2Cc2ccccc2)CC1 (centres undefined)	none (no result: PrPC surface inh, PfHsp40 yeast, VHR inh abs)
Cc1cc(NS(=O)(=O)c2ccc(C3CCCCC3)cc2)no1	PfHsp40 yeast 510
O=C(Nc1ccccc1-c1nnn(CC(=O)N2CCOCC2)n1)c1ccc(F)cc1	none
Cc1ccc(C(C)NC(=S)NCc2ccc(F)cc2)c(C)c1 (centres undefined)	PfHsp40 yeast 117
COc1ccc(-c2sc3ccccc3c2-c2ccc(O)cc2)cc1	PfHsp40 yeast inconclusive (no result: ugtP null kill, RN4220 kill, VHR inh abs)
CCN(CC)C(=O)C1CC(=O)N(c2ccc(F)c(Cl)c2)C1 (centres undefined)	PfHsp40 yeast 40.0
COc1ccc2c(c1)c[n+](C)c1c3cc(OC)c(OC)cc3ccc21	none (no result: ugtP null kill, PfHsp40 yeast, RN4220 kill, VHR inh abs)
CC1=NN(c2ccc(C)cc2)C(=O)/C1=C/c1ccc(-c2cc([N+](=O)[O-])ccc2O)o1	ugtP null kill 85
CC(=O)Nc1ccc2c(c1)Cc1cc(N3C(=O)C=CC3=O)ccc1-2	PfHsp40 yeast 668 (no result: VHR inh abs)
O=C(Nc1ccc(F)cc1)NC1(C(=O)NCc2ccco2)CCCCC1	none
CCn1c(=O)n(CC)c2cc(N3CCCC3)c(NC(=O)c3ccccc3OC)cc21	VHR inh abs 52
O=C1NN(c2cccc(Br)c2)C(=O)/C1=C\c1ccc(O)cc1	VHR inh abs 53 (no result: ugtP null kill, RN4220 kill)
CCOC(=O)c1sc2nc(CC(=O)OC)nc(NCCN3CCOCC3)c2c1C	none
O=C(NCc1ccccc1Cl)/C(=C\c1cccnc1)NC(=O)c1ccccc1	VHR inh abs 58
O=C(NN=C/C=C\c1ccccc1[N+](=O)[O-])c1cccnc1	none (no result: PrPC surface inh, PfHsp40 yeast, VHR inh abs)
O=C(Nc1ccccc1)c1nnsc1S(=O)c1ccc(Cl)cc1 (centres undefined)	ugtP null kill 100.5, RN4220 kill 100.3
CCc1oc2ccccc2c1C(=O)c1cc(Br)c(O)c(Br)c1	PfHsp40 yeast 259! (no result: ugtP null kill, RN4220 kill)
O=C1C2C3C=CC(CC3)C2C(=O)N1c1ccc(Br)cc1[N+](=O)[O-] (centres undefined)	none
C[C@H]1[C@H](C)CC[C@]2(C(=O)O)CC[C@]3(C)C(=CC[C@@H]4[C@@]5(C)CC[C@H](O)C(C)(C)[C@@H]5CC[C@]43C)[C@H]12	none (no result: ugtP null kill, RN4220 kill)
Cc1cc(NS(=O)(=O)c2ccc(CC(C)C)cc2)no1	PfHsp40 yeast 40
Cn1c(=O)[nH]c(=O)c2c1nc(N1CCCCC1)n2CC=NNC(=O)c1cc(Br)ccc1O	none (no result: PrPC surface inh, PfHsp40 yeast, VHR inh abs)
O=C(O)c1cn(-c2ccc(N3CCCC3)c(F)c2)c2c(F)c(F)c(F)cc2c1=O	ugtP null kill 100
CCN(CC)c1ccc(/C=N/Nc2nc3ccccc3[nH]2)cc1	PrPC surface inh 37.3 (no result: ugtP null kill, RN4220 kill)
COc1ccc(C(=O)Nc2ccccc2C(=O)NC(Cc2ccc(O)cc2)C(=O)NNC(=O)c2ccccc2Cl)cc1 (centres undefined)	none
COC(=O)CC1c2cc(F)cc(F)c2S(=O)(=O)N1C1CCN(Cc2ccccc2)CC1 (centres undefined)	none (no result: PrPC surface inh, PfHsp40 yeast, VHR inh abs)
CC1=NN(c2ccc(C(=O)O)cc2)C(=O)/C1=C/c1ccc(-c2ccccc2F)o1	none (no result: PrPC surface inh, ugtP null kill, RN4220 kill)
COc1cccc(C=NNc2ncc(C(F)(F)F)cc2Cl)c1O	ugtP null kill 99, RN4220 kill 100 (no result: PrPC surface inh, PfHsp40 yeast, VHR inh abs)
Cc1ccc(O)c(NC(=O)C2CC(c3c(F)cccc3Cl)=NO2)c1 (centres undefined)	PfHsp40 yeast 36.1
CSCCC(NC(=O)NCc1ccccc1F)C(=O)O (centres undefined)	none (no result: PrPC surface inh, PfHsp40 yeast, VHR inh abs)
Cc1ccc(Cn2nnc(C(=O)Nc3cc(C)ccc3C)c2N)cc1	none
COc1cccc(C(=O)NC(=S)Nc2ccc(N3CCCC3)cc2)c1	ugtP null kill 87
CCOC(=O)C1=C(C)Nc2ccccc2N=C1NC(=O)Cc1ccc(OC)cc1	VHR inh abs 51
O=C(c1nnsc1S(=O)c1ccc(Cl)cc1)N1CCOCC1 (centres undefined)	ugtP null kill 100.5, PfHsp40 yeast 143.1, RN4220 kill 95.4
CCN(CC)S(=O)(=O)c1ccc(NC(=O)COc2c(OC)cccc2OC)cc1	VHR inh abs 55.9
Cc1ccccc1S(=O)(=O)N1CC(C(=O)O)=CCC1c1ccc(Cl)cc1 (centres undefined)	none (no result: PrPC surface inh, PfHsp40 yeast, VHR inh abs)
O=C(Nc1cc(Cl)cc(Cl)c1)N1CCCC1	RN4220 kill 91
O=C(NC(Cc1ccccc1)C(=O)O)c1ccc(C(F)(F)F)cc1 (centres undefined)	none (no result: PrPC surface inh, PfHsp40 yeast, VHR inh abs)
O=C(NN=C1C(=O)c2cccc3cccc1c23)c1ccc(Cl)cc1	ugtP null kill 92, RN4220 kill 97 (no result: PrPC surface inh, PfHsp40 yeast, VHR inh abs)
CCCc1cc(=O)oc2c(CN(CC)CC)c(O)c(Cl)cc12	none
COc1cccc(-c2sc3ccc(OC)cc3c2-c2cc(F)cc(OC)c2)c1	none (no result: ugtP null kill, RN4220 kill, VHR inh abs)
CN1C(=O)C2(OCC(COc3ccc(Cl)cc3)O2)c2ccccc21 (centres undefined)	none
CCC1(CC)C(=O)C2=C3C(CC(C(=O)OC)=CC(C(=O)OC)C31)C1C(=O)NC(=O)C1C2C (centres undefined)	none (no result: PrPC surface inh, PfHsp40 yeast, VHR inh abs)
O=[N+]([O-])c1ccc(OCCCn2cncn2)cc1	PfHsp40 yeast 51
c1ccc(Oc2cccc(OCCCn3cncn3)c2)cc1	PfHsp40 yeast 95
C#CCOCCOCCOCCNc1nc(N2CCN(C(=O)C(CC(N)=O)n3cc(C(N)C(C)CC)nn3)CC2)nc(N2CCN(C(=O)C(CC(N)=O)n3cc(C(N)C(C)CC)nn3)CC2)n1 (centres undefined)	none (no result: PrPC surface inh, PfHsp40 yeast, VHR inh abs)
CC1CCCCC1NC(=O)C(C#N)=Cc1ccc(F)c(F)c1 (centres undefined)	none (no result: PrPC surface inh, PfHsp40 yeast, VHR inh abs)
CN(C)C(=O)CN1c2cccc3cccc(c23)S1(=O)=O	none (no result: VHR inh abs)
O=[N+]([O-])c1ccc(C=NNc2ccccc2)cc1	PfHsp40 yeast 30 (no result: VHR inh abs)
Brc1ccc(/C=C/C=NNc2nc3ccccc3s2)cc1	none (no result: PrPC surface inh, PfHsp40 yeast, VHR inh abs)
O=c1[nH]c(CN2CCN(c3ccccc3O)CC2)nc2scc(-c3ccccc3Cl)c12	PfHsp40 yeast 29
COc1ccc(N=NC2=C(O)CC(C)(C)CC2=O)c(OC)c1	VHR inh abs 53
Cc1ccc(Nc2nc(-c3c(C)nc4ncccn34)cs2)cc1	none
COc1ccccc1C1CC(c2ccc(NS(C)(=O)=O)cc2)=NN1S(=O)(=O)c1ccccc1 (centres undefined)	none
FC(F)Oc1ccc(C=Nn2c(Cc3ccc(Br)cc3)n[nH]c2=S)cc1	none (no result: PrPC surface inh, PfHsp40 yeast, VHR inh abs)
